Molecules are shown by their SMILES. This is part of a sample that, as a whole, favours compounds with a hit. Of some 83,000 tested, about 20% had one in any assay.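 Interpretation: 100, growth as untreated; towards 0, rising growth inhibition; 0, no net growth; 0 to -100, cell death. Compounds scoring below 10 were considered active.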 A number with no mark means an inactive call. Calls of active or inactive are those of the source.

Among the test systems are DU-145 prostate; K-562 leukemia; MALME-3M melanoma; MDA-MB-231 breast; RXF 393 renal; SF-268 CNS; SF-295 CNS; SF-539 CNS; UACC-257 melanoma; M14 melanoma; HCT-15 colon; HT29 colon; SNB-75 CNS; SNB-19 CNS; U251 CNS; PC-3 prostate; UACC-62 melanoma; LOX IMVI melanoma; SK-MEL-28 melanoma; SK-MEL-5 melanoma.
Common to all, as to assay: NCI-60 one-dose screen, 48 h (100 = growth as untreated, 0 = no growth, -100 = all killed)
Holding throughout (conditions): 10 µM unless noted

Consider `Cc1cc(-c2cc(OC(=O)c3ccccc3)ccc2Cl)cc2nnc(Nc3ccc(OCCN4CCCC4)cc3)nc12`, for which the growth was 83.2% with DU-145 prostate; -21.5% (active) in the assay on K-562 leukemia; 79.2% in the assay with MALME-3M melanoma; 70.6% with MDA-MB-231 breast; 59.3% with RXF 393 renal; 92.8% in the assay with SF-268 CNS. In addition, the growth is 92.7% in the assay with SF-295 CNS; 87.1% with SF-539 CNS; 52.1% with UACC-257 melanoma; -8.09% (active) in the assay with M14 melanoma; -66.9% (active) in the assay on HCT-15 colon; 63.9% in the assay with HT29 colon. For the same compound, the growth was 32.7% in the assay with SNB-75 CNS; 91.9% in the assay with SNB-19 CNS; 84.8% in the assay on U251 CNS; -20.2% (active) in the assay with PC-3 prostate; 75.6% in the assay with UACC-62 melanoma; 48.4% in the assay with LOX IMVI melanoma. The growth in the assay on SK-MEL-28 melanoma is 89.2%.
For the compound `C=CC(=O)N1CCC[C@@H](n2nc(-c3ccc(Oc4ccccc4)cc3)c3c(N)ncnc32)C1`, the growth was 47.9% in the assay on DU-145 prostate; 8.51% (active) with K-562 leukemia; 86.8% with MALME-3M melanoma; 56.4% in the assay on MDA-MB-231 breast; 11% in the assay on RXF 393 renal; 42% in the assay with SF-268 CNS. Further, the growth is 60.7% in the assay on SF-295 CNS; 32.9% in the assay with SF-539 CNS; 26.4% with UACC-257 melanoma; 41.9% in the assay with M14 melanoma; 72.6% in the assay with HCT-15 colon; 30.1% in the assay on HT29 colon. For the same compound, the growth is 19.6% in the assay on SNB-75 CNS; 49.8% in the assay on SNB-19 CNS; 48.1% in the assay with U251 CNS; 57.2% in the assay with PC-3 prostate; 20.6% in the assay on UACC-62 melanoma; 24.3% in the assay with LOX IMVI melanoma. In addition, the growth in the assay with SK-MEL-28 melanoma is 79.2%.
For the compound `CCN(CCO)CCCOc1ccc2c(Nc3cc(CC(=O)Nc4cccc(F)c4)[nH]n3)ncnc2c1`, the growth in the assay with DU-145 prostate is 56.6%; in the assay with K-562 leukemia, 32%; in the assay on MALME-3M melanoma it was -17.5% (active); with MDA-MB-231 breast it was 39.4%; in the assay on RXF 393 renal, 86.1%; in the assay on SF-268 CNS, 56.2%. The growth was 65.4% in the assay with SF-295 CNS; 25.8% in the assay with SF-539 CNS; -23.2% (active) in the assay on UACC-257 melanoma; 4.94% (active) in the assay with M14 melanoma; 52.5% in the assay on HCT-15 colon; -1.18% (active) with HT29 colon. Besides, the growth in the assay on SNB-75 CNS is 76.3%; in the assay on U251 CNS, 39.8%; in the assay on PC-3 prostate, 62.6%; with SK-MEL-5 melanoma it was 63.3%; with UACC-62 melanoma, -4.86% (active); with LOX IMVI melanoma, 17.8%. Moreover, the growth in the assay with SK-MEL-28 melanoma was -6.81% (active).
Regarding `Cc1nc(Nc2n[nH]c3c2CN(C(=O)N[C@H](CN(C)C)c2ccccc2)C3(C)C)c2sccc2n1`, the growth in the assay with DU-145 prostate is 6.06% (active); with K-562 leukemia it was 4.69% (active); in the assay on MALME-3M melanoma, -71.4% (active); with MDA-MB-231 breast it was -29.1% (active); in the assay on RXF 393 renal it was -77.3% (active); with SF-268 CNS, -18.4% (active). In addition, the growth in the assay with SF-295 CNS is -3.9% (active); in the assay on SF-539 CNS, -54.8% (active); in the assay with UACC-257 melanoma, -54.6% (active); in the assay on M14 melanoma, -54.8% (active); with HCT-15 colon it was 20%; in the assay with HT29 colon it was -29.6% (active). Also, the growth is -80% (active) in the assay with SNB-75 CNS; 0.125% (active) in the assay on SNB-19 CNS; -22.7% (active) in the assay on U251 CNS; -10% (active) in the assay with PC-3 prostate; -84.9% (active) in the assay on SK-MEL-5 melanoma; -41.3% (active) with LOX IMVI melanoma. Further, the growth in the assay on SK-MEL-28 melanoma is -33.7% (active).
On to `CN1C/C=C\CCOc2cccc(c2)-c2ccnc(n2)Nc2cccc(c2)C1`, for which the growth is 5.04% (active) in the assay on DU-145 prostate; -18.5% (active) in the assay with K-562 leukemia; -79.4% (active) with MALME-3M melanoma; -38.6% (active) with MDA-MB-231 breast; -86.1% (active) with RXF 393 renal; -50.8% (active) with SF-268 CNS. Moreover, the growth was -86.3% (active) with SF-295 CNS; -91.8% (active) in the assay on SF-539 CNS; -73.7% (active) in the assay on UACC-257 melanoma; -78.4% (active) in the assay with M14 melanoma; -16.9% (active) with HCT-15 colon; -16.8% (active) with HT29 colon. Also, the growth in the assay with SNB-75 CNS is -98.6% (active); in the assay on U251 CNS it was -52.9% (active); in the assay with PC-3 prostate it was -41.9% (active); in the assay with SK-MEL-5 melanoma it was -95.1% (active); in the assay on UACC-62 melanoma, -62.7% (active); with LOX IMVI melanoma, -79.4% (active). Besides, the growth in the assay on SK-MEL-28 melanoma was -76% (active).
For `CNc1ncc2cc(-c3cc(NC(=O)NCCC(C)(C)C)c(F)cc3C)c(C)nc2n1`, the growth was 32.6% in the assay on DU-145 prostate; 3.92% (active) in the assay on K-562 leukemia; 1.23% (active) in the assay with MALME-3M melanoma; 1.7% (active) with MDA-MB-231 breast; -23.3% (active) in the assay on RXF 393 renal; 26.5% in the assay on SF-268 CNS. For the same compound, the growth was 25.5% with SF-295 CNS; 27.5% with SF-539 CNS; -10.3% (active) in the assay on UACC-257 melanoma; -12.4% (active) in the assay on M14 melanoma; 19% with HCT-15 colon; 3.91% (active) in the assay with HT29 colon. Further, the growth in the assay with SNB-75 CNS was -16.9% (active); in the assay with SNB-19 CNS, 23.6%; in the assay with U251 CNS, 16%; in the assay with PC-3 prostate, 49.1%; in the assay on UACC-62 melanoma it was -7.93% (active); in the assay on LOX IMVI melanoma it was -34.1% (active). In addition, the growth with SK-MEL-28 melanoma is -6.47% (active).
As to `COC(=O)CNC(=O)[C@@H](OC)[C@@H]1Cc2cc3cc(OC4CC(OC5CC(O)C(O)C(C)O5)C(O)C(C)O4)c(C)c(O)c3c(O)c2C(=O)[C@H]1OC1CC(OC2CC(OC3CC(C)(O)C(O)C(C)O3)C(O)C(C)O2)C(O)C(C)O1` (stereo partly specified), the growth in the assay with DU-145 prostate is 17.2%; in the assay with K-562 leukemia, 10.2%; with MALME-3M melanoma, -35.3% (active); in the assay on MDA-MB-231 breast it was 21.5%; in the assay on RXF 393 renal, -75.4% (active); in the assay on SF-268 CNS, 21.1%. Also, the growth in the assay on SF-295 CNS was 6.85% (active); in the assay on SF-539 CNS, -28.7% (active); in the assay on UACC-257 melanoma, 6.03% (active); with M14 melanoma it was -32.1% (active); in the assay on HCT-15 colon, 31.5%; with HT29 colon, 3.78% (active). For the same compound, the growth was -51.7% (active) with SNB-75 CNS; 9.4% (active) in the assay with SNB-19 CNS; 9.93% (active) in the assay on U251 CNS; 12.9% in the assay with PC-3 prostate; -65.2% (active) in the assay with UACC-62 melanoma; -17.2% (active) in the assay on SK-MEL-28 melanoma.
As to `C/C(=N\NC(=O)Cn1c(-c2ccc(S(C)(=O)=O)cc2)nc2ccccc21)c1ccc(Cl)cc1`, the growth with DU-145 prostate was 112%; in the assay on K-562 leukemia it was 80.7%; in the assay on MALME-3M melanoma, 102%; with MDA-MB-231 breast, 90.2%; in the assay with RXF 393 renal, 92.2%; with SF-268 CNS, 91.3%. In addition, the growth is 90% with SF-295 CNS; 106% in the assay on SF-539 CNS; 88.8% in the assay with UACC-257 melanoma; 94% in the assay on M14 melanoma; 87.8% with HCT-15 colon; 98.3% in the assay with HT29 colon. Besides, the growth was 81.1% with SNB-75 CNS; 93.4% in the assay on SNB-19 CNS; 89.7% in the assay on U251 CNS; 52.2% in the assay with PC-3 prostate; 84.7% in the assay on UACC-62 melanoma; 100% with LOX IMVI melanoma. Besides, the growth with SK-MEL-28 melanoma was 113%.
